Measured values published in PubChem BioAssay AID1671194 (National Center for Advancing Translational Sciences (NCATS), 2021).
In all, about 140,000 compounds went through this assay and about 240 (0.17%) were called active. Inconclusive results (about 9%) are left out. Calls follow the shape of the dose curve; as a rule, active = well fitted inhibition curve with a large enough effect; inconclusive = small, poorly fitted or top-dose-only effect; inactive = no such curve, though single readings can be large or run the other way. Shown is part of a subset that was picked to be rich in actives. A call without a number means that no potency is given here.

Experiment: Primary qHTS assay for inhibitors of alpha-synuclein gene (SNCA) expression; also: nearly all actives have a fitted effect of over 45% in size
Conditions: HEK-293 SNCA-luciferase knock-in, luminescence, 24 h; series mostly up to 57.2 µM
From the text: Assay Submitter (PI): Daniel R. Scoles Ph.D.
Department of Neurology, University of Utah, Salt Lake City, Utah
Accumulation of alpha-synuclein is a main underlying pathological feature of Parkinson's disease (PD) and alpha-synucleinopathies, for which lowering expression of the alpha-synuclein gene (SNCA) is a potential therapeutic avenue. Using a cell-based luciferase reporter of SNCA expression we performed a quantitative high throughput screen (qHTS) of 155,885 compounds in dose response. The screening assay was generated using genome editing to insert the luciferase gene downstream and in frame of the SNCA gene in HEK-293 cells (1). A viability counterscreen using GF-AFC was used to eliminate cytotoxic and false positive compounds. After in silico analysis (clustering, removal of frequent hitter nuisance chemotypes), inhibitor compounds from the primary screen were selected for follow up and re-tested at 11-doses in the SNCA-luc cells (luciferase and GF-AFC confirmation), and in CMV-luc expressing cell line to flag general transcriptional repressors.
Described herein are the results of the primary screen for SNCA inhibitors; decrease in luciferase signal (inhibition of the SNCA gene expression) is the desired output for this assay.
1. Dansithong, W., Paul, S., Scoles, D. R., Pulst, S. M., and Huynh, D. P. (2015) Generation of SNCA Cell Models Using Zinc Finger Nuclease (ZFN) Technology for Efficient High-Throughput Drug Screening. PLoS ONE 10, e0136930.
SEQUENCE No. (e.g., 1, 2, 3, etc.); […] (e.g., Cells, Incubation, Reagent, etc.); VALUE; DESCRIPTION
1; Cells; 4 uL; Dispense 1500 HEK-293-SNCA-luc cells/well into Greiner 1536-well white / solid bottom tissue culture treated plate. The plate was covered with metal lids with gas-exchange holes.
2; Incubate; 24 hours; Incubate at 37C, 5% CO2, 95% RH.
3; Compounds; 23 nL; Compounds and controls were transferred via a Kalypsys Pin Tool (Wako USA) equipped with a 1536-slotted pin array. The plate was covered with metal lids with gas-exchange holes.
4; Incubate; 24 hours; Incubate at 37C, 5% CO2, 95% RH.
5; Dispense; 1 uL; Dispense Gly-Phe-7-amino-4-trifluoromethylcoumarin (GF-AFC, prepared at 125 uM in PBS) was added. The plate was covered with metal lids with gas-exchange holes.
6; Incubate; 30 min; Incubate at 37C, 5% CO2.
7; Detector; Fluorescence; Measure fluorescence with ViewLux microplate reader (PerkinElmer) equipped with 405/10 excitation and 540/25 emission filters.
8; Dispense; 3 uL; Dispense ONE-Glo ([…]) lucifase detection reagent was added to each well. Plates were covered with metal lids with gas-exchange holes.
9; Incubate; 15 min; Incubate at room temperature.
10; Detector; Luminescence; Measure luminescence with ViewLux microplate reader (PerkinElmer) equipped with clear filters.
NOTES (numbers refer to sequence above)
1; HEK-293-SNCA-luc were cultured and suspended in phenol-red free DMEM (4.5 g/L glucose, 25 mM HEPES, cat #21063 (Thermo)).
3; Compounds were added to the assay plate in an 11-point intra plate dose response, 1:3 titration in DMSO with a final concentration range of […]. Vehicle-only plates, with DMSO being pin-transferred to every well, were inserted at the beginning of screening runs to confirm expected assay performance. Activity was normalized to wells containing medium only (-100% activity, full inhibition) and SNCA-luc cells treated with DMSO vehicle control (0% activity), contained on the same plate as test samples.
10; Signals were analyzed, and dose-response curves were fit using the Hill equation. Compounds in curve classes -1.1, -1.2, -2.1, -2.2 in the SNCA-luc assay were considered active. Compounds were eliminated from further consideration if also active (curve class -1.1, -1.2, -1.3, -1.4, -2.1, -2.2, -2.3, -2.4) in the GF-AFC cytotoxicity assay.
Potency is read from the fitted curve at half-maximal effect.

Row | Structure (SMILES) | Potency
1 | COc1ccc(-c2nc(CN3CCOC(CN)C3)c(C)o2)c2ccccc12 (stereo not drawn) | inactive
2 | COCCN1C[C@H]2CN(C)c3ccccc3[C@@H]2N(C(=O)CC2CCCC2)CCC1=O | inactive
3 | COCC(=O)N1CC(C(=O)NCCc2ccccn2)C2(CCOCC2)C1 (stereo not drawn) | inactive
4 | CC(=O)c1cnc2ccc(-c3cc(Cl)c(O)c(Cl)c3)nc2c1NC1CCC(CN(C)C)CC1 (stereo not drawn) | 0.027 µM (active)
5 | Cc1c(Cl)cccc1NC(=O)N(C)CC1CCOC1 (stereo not drawn) | inactive
6 | CC(C)NC(=O)C1(CCO)CCN(c2ncccn2)C1 (stereo not drawn) | inactive
7 | CC1(c2cccnc2)N(CCOc2ccccc2)C(=O)OC12CCN(C(=O)c1cccc(Cl)c1)CC2 (stereo not drawn) | inactive
8 | CCN1C(=O)c2ccccc2Sc2ccc(NC(=O)Cc3ccc(OC)cc3)cc21 | inactive
9 | COc1ccc(Nc2cnc3ccc(-c4ccc(OC)nc4)nn23)cc1 | inactive
10 | CCOC(=O)C1CCCN(C(=O)Cc2ccc(N(Cc3cccc(F)c3)C(=O)c3ccco3)cc2)C1 (stereo not drawn) | inactive
11 | Cc1cc(OC2CN(C(=O)c3ccccc3F)C2)ccc1F | inactive
12 | CCOC(=O)C1CCCN(C(=O)c2ccc3oc(-c4ccccn4)nc3c2)C1 (stereo not drawn) | inactive
13 | N#Cc1cccc(-c2c(C(=O)NCCc3ccccc3)nc3sccn23)c1 | inactive
14 | CCOc1cccc(CN2CCC(Oc3ccc(-c4noc(C5CC5)n4)cc3)C2)c1 (stereo not drawn) | inactive
15 | CC(C)(C)C(=O)N1CCc2nc(-c3ccc(Cl)cc3)nc(-c3ccccc3)c2C1 | inactive
16 | COc1cccc(CC(=O)NC2CCN(c3cc(-c4ccc(F)cc4)[nH]n3)C2)c1 (stereo not drawn) | inactive
17 | COc1cccc(CCC(=O)N2CCCN(S(C)(=O)=O)c3ccccc32)c1 | inactive
18 | COc1ccc(-c2cc(N3CCCC(NC(=O)c4cccc(Cl)c4)C3)n[nH]2)cc1 (stereo not drawn) | inactive
19 | Cc1ccc([S+](=O)([O-])N2CCN(C(=O)c3nc4cccnc4n(C4CCCC4)c3=O)CC2)cc1 | inactive
20 | Oc1ccc(-c2nc(C3CC3)nc3c2CN(Cc2ccc(F)cc2)CC3)cc1 | inactive
21 | COc1ccc2[nH]cc(CCNc3cc(-c4ccccc4CN(C)C)ncn3)c2c1 | inactive
22 | Cc1cccc(-c2nc3ccc(C(=O)N4CCCCC4)cc3o2)n1 | 7.94 µM (active)
23 | O=C(Cc1ccccn1)N1CCC(C(=O)N2CCC(N3CCCC3=O)CC2)CC1 | inactive
24 | COc1ccccc1Nc1ccnc(N2CCC(C(=O)N3CCC(c4ccccc4)CC3)CC2)n1 | inactive

Row | Structure (SMILES) | Potency
25 | CC1=C(C(=O)N(C)C)C(c2ccc(Cl)cc2)N2C(CC(=O)NCc3ccco3)=CSC2=N1 (stereo not drawn) | inactive
26 | COc1ccc(-c2ccnc(N[C@H]3CO[C@H]4[C@@H]3OC[C@H]4OC(=O)Nc3cccc4ccccc34)n2)cc1 | inactive
27 | COCc1nc(C2CC(N)C2)cc(N2CCC(c3[nH]ncc3C)CC2)n1 (stereo not drawn) | inactive
28 | Cc1ccc(OCCn2c(CNc3ccccc3C)nc3ccccc32)cc1 | inactive
29 | Cc1ccc(C(=O)N2CCC3(CC2)NC(=O)N(Cc2ccc(F)cc2)C3=O)cc1 | inactive
30 | CCOc1ccc(N(CC)C(=O)C2CCN(S(=O)(=O)c3cccc4nonc34)CC2)cc1 | inactive
31 | CCOc1ccccc1C(=O)Nc1ccc2c(c1)N(C)C(=O)c1ccccc1S2 | inactive
32 | COc1ccccc1NC(=O)Cn1c(-c2ccc(F)cc2)nc(C)c(CCO)c1=O | inactive
33 | CN1C[C@H](O)C[C@H]1c1nnc2n1CCN(C(=O)c1cc3ccccc3[nH]1)CC2 | inactive
34 | Oc1ccccc1CN1CCOC[C@H]1c1ncc(-c2ccc(C(F)(F)F)cc2)[nH]1 | inactive
35 | CCCn1c(NCc2ccc(N(CC)CC)cc2)nc2ccccc21 | 17.8 µM (active)
36 | CC(C)CN(CC1CN(C(=O)Cc2cccs2)CCO1)C(=O)c1cccc2ccccc12 (stereo not drawn) | inactive
37 | CCOc1ccc(NC(=O)CN(Cc2ccccc2)S(=O)(=O)c2ccc(Cl)cc2)cc1 | inactive
38 | COc1ccc(NC(=O)[C@@H]2C[C@@H](c3ccc(F)cc3)N(CCOc3ccccc3)C2)cn1 | inactive
39 | O=C1NCc2ccccc2CC12CCCN2Cc1ccccc1OC(F)(F)F (stereo not drawn) | inactive
40 | CCOc1ccc2c(n1)CCN(C(=O)NC1CCCCC1)C2 | inactive
41 | O=C1NCCCCCN(C(=O)Cc2ccccc2)[C@@H]2C[C@@H](C(=O)N3CCc4ccccc4C3)C[C@H]12 | inactive
42 | CCOc1ccccc1C(=O)N1CCC(Cc2nc(-c3ccccc3)no2)CC1 | inactive
43 | COc1ccc(-c2nc3ccncc3[nH]2)cc1 | 10 µM (active)
44 | CCC(=O)N1CCC2(CC1)OCC(C(=O)NCc1ccccc1)N2C(=O)c1ccc(C)cc1 (stereo not drawn) | inactive
45 | CNC(=O)C1CCCCN1Cc1ccc(-c2cccs2)cc1 (stereo not drawn) | inactive
46 | Cc1cccc(CN2CCC3(Cc4ccccc4CNC3=O)C2)c1 (stereo not drawn) | inactive
47 | CCN(CC)Cc1ccc2c(c1)CN(C(=O)Cc1c[nH]c3ccccc13)CCO2 | inactive
48 | O=C1CC2(CCN(C(=O)C3CCCN3C(=O)Cc3ccccn3)CC2)Oc2ccccc2N1 (stereo not drawn) | inactive
